The panel holds about 83,000 compounds, 20% with a hit somewhere; the sample as a whole holds those more often.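 Assay: single dose, 48 h. Readout: percent growth (0 = no net growth; negative = cell death). Active: <10.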 The source made the active and inactive calls.

The values that follow come from PubChem BioAssay (NCI).

This test has as its system PC-3 prostate. As to the kind of experiment: NCI-60 one-dose screen, 48 h (100 = growth as untreated, 0 = no growth, -100 = all killed). Conditions: 10 µM unless noted. The method, then: Growth inhibition of the PC-3 human tumor cell line is measured as a screen for anti-cancer activity. Cells are grown in 96 well plates and exposed to the test compound for 48 hours. Compounds are tested at a single concentration, which is 10^-5 M for most compounds. The reported endpoint is percent growth (GI% or GIPRCNT), where numbers from 0 - 100% represent growth inhibition, and numbers from -100% - 0 represent cell death. For example, a value of 40 represents 60% growth inhibition. A value of 0 means no net growth occurred over the course of the experiment. A value of -40 indicates 40% of cells at the beginning of the experiment died by the end of the experiment. A value of -100 means all cells are dead at the end of the experiment.
NCI-60 Human Tumor Cell Lines Screen was performed using the standard one-dose NCI protocol, which is described in more detail at https://dtp.cancer.gov/discovery_development/nci-60/default.htm.
Compounds with GIPRCNT values below 10 were considered active. Activity score was based on GIPRCNT using the following formula: […]
Score is 0 for GIPRCNT values of 100 or above, 50 for GIPRCNT values of 0, and 100 for GIPRCNT values of -100.
In the case of `Cc1c(F)cc(C(N)=O)cc1NCC(=O)Nc1ccc([N+](=O)[O-])cc1`, the growth was 89.5% (inactive). With `COc1cccc2cc(-c3cc4ccccc4[nH]3)/c(=N\NC(=O)c3ccc(Cl)cc3)oc12`, the growth was 35.3% (inactive). The value for `COc1ccccc1-n1cc(C#N)c(N)c1C(=O)c1ccc(C)cc1` was 74.5% (inactive); that for `CCCn1cnc2c(c1=N)C(c1ccc(OC)cc1)c1sc3c(CC)cccc3c1O2` (stereo not given) was 3.57% (active). Turning to `Cc1cccc2c3c(sc12)C(c1ccc(F)cc1)C(C#N)=C(/N=C/c1ccc(Cl)cc1)O3` (stereo not given), the growth is 13.6% (inactive). As for `O=C(c1ccc(Cl)cc1)C1[C@H](c2ccc(Cl)cc2)[C@@H](c2ccccc2)NC12C(=O)Nc1ccccc12` (stereo not given in full), the growth was 29.1% (inactive). With `COc1cc(C2N=C(NNc3ccccc3)NC(C)=C2C(C)=O)ccc1O` (stereo not given) the figure was 84.5% (inactive); with `NC(N)=Nc1ccc(Oc2cccc(NC(N)=Nc3ccc(Cl)c(C(F)(F)F)c3)c2)cc1`, 6.36% (active). Take `ClC(Cl)c1nc(-c2ccco2)n2nc(-c3ccccc3)cc2n1`: the growth was 1.66% (active). The value for `O=C1[C@H]2Cc3c([nH]c4ccccc34)[C@@H](c3ccc(Br)cc3)N2C(=O)CN1C1CCN(CC2CCCCC2)CC1` was -52.3% (active).

Turning to `O=C(Nc1nonc1-c1ccccc1)c1ccc(C(F)(F)F)cc1`, the growth is 71.7% (inactive). As to `COc1cc(-c2nc(SC(C)C)n(C(C)C)c(=O)c2C#N)ccc1OCc1ccccc1`, the growth is 73.1% (inactive). Regarding `CCO/C=N/C1=C(C#N)C(c2ccc(F)cc2)c2sc3c(C)cccc3c2O1` (stereo not given), the growth is 14.5% (inactive). The value for `CS(=O)(=O)Nc1cc(-c2ccc3ncc(C#N)c(N[C@H](CO)c4ccccc4)c3c2)cnc1Cl` was 32.7% (inactive). `C/C(=N\O)[C@H]1C[C@]23CC[C@]4(C)[C@H](CC[C@@H]5[C@@]6(C)CC/C(=N/O)C(C)(C)[C@@H]6CC[C@]54C)[C@H]2[C@H](C)C1(C)OC3`: the growth was 94.8% (inactive). The value for `Clc1ccc(N/N=c2/oc3ccccc3cc2-c2cc3ccccc3[nH]2)cc1` was 63.9% (inactive); that for `Cc1ccc(CSc2nc(-c3ccc(Cl)cc3)c(C#N)c(N3CCOCC3)n2)cc1` was 80.3% (inactive). In the case of `COc1ccccc1NC1=C(Cl)C(=O)c2nc(C)ccc2C1=O`, the growth is 27.4% (inactive). Consider `NS(=O)(=O)c1ccc(-n2cc(CN3CCCCC3)nn2)cc1`, for which the growth is 98.9% (inactive). Consider `CC(C)(C)c1ccc(C(=O)Nc2sc3c(c2C(N)=O)CCC(O)C3)cc1` (stereo not given), for which the growth is 54.1% (inactive). Regarding `Cn1ccnc1C(=O)/C=C/c1ccc(NC(=O)c2ccc(F)cc2)cc1`, the growth was 27.6% (inactive). As to `Oc1cccc2ccc(-c3nnc(SCc4ccc(O)c5ncccc45)o3)nc12`, the growth was 9.67% (active). For `COc1ccc(/C=N/NC(=O)c2cn(C3CC3)c3c(OC)c(N4CC5CCCNC5C4)c(F)cc3c2=O)cc1` (stereo not given), the growth is 75.1% (inactive).

Regarding `C#Cc1nc(C(C)=O)cs1`, the growth is 98.4% (inactive). For the compound `COc1ccc2c(c1)Oc1nc(N)c(C#N)c(N)c1C2Sc1ccc(C)cc1` (stereo not given), the growth was -43.8% (active). As for `COc1c(N2CC3CCCNC3C2)c(F)cc2c(=O)c(C(=O)N/N=C/c3ccc(Br)cc3)cn(C3CC3)c12` (stereo not given), the growth was 65.1% (inactive). In the case of `COc1ccc(CCN2C(=O)CSC2=S)cc1`, the growth was 88.8% (inactive).

Consider `O=C1CCCC2=C1C(c1c[nH]c3ccc(Br)cc13)Cc1cc(Br)ccc1N2` (stereo not given), for which the growth was 9.76% (active). `c1ccc(C(c2nc3ncncc3[nH]2)N2CSc3nc4ncncc4n3C2)cc1` (stereo not given): the growth is 78.2% (inactive).

As for `COc1cc(-c2nn(C(C)(C)C)cc2-c2ccnc(NCCCNS(=O)(=O)c3ccc(Cl)cc3)n2)ccc1Cl`, the growth was 30.5% (inactive). `CNC(=O)c1cc(Oc2ccc3nc(NC(=O)c4cccc(OC(F)(F)F)c4)sc3c2)ccn1`: the growth is 73% (inactive). With `Cc1ccc2c(c1)C13C(=C2Br)CCCN1C(=O)c1ccccc13` (stereo not given), the growth is 67.9% (inactive). The value for `O=c1[nH]c2ccccc2cc1CSc1ccccc1Nc1nccc(-c2ccc(Cl)cc2)n1` was 87.9% (inactive).

With `C#CCNC1CCC(c2csc(C#C)n2)=C1C` (stereo not given), the growth was 80.8% (inactive). For the compound `CCOC(=O)c1c(Nc2ccccc2)nn2c(-c3ccc(Cl)cc3)ccnc12`, the growth was 80.5% (inactive). The value for `C[C@@H](Nc1ncnc2ccc(-c3cnc(Cl)c(NS(C)(=O)=O)c3)cc12)c1ccccc1` was 41.5% (inactive); that for `COc1cc(OC)c(S(N)(=O)=O)cc1C(C)=O` was 94.9% (inactive); that for `CCCCNNC(=O)c1ccc(-c2cccc(F)c2F)cc1` was 45.9% (inactive). On to `CNC(=O)c1cc(-c2ccc(NS(=O)(=O)c3ccc(C)cc3)cc2)nc2cccnc12`, for which the growth was 99.7% (inactive).

For the compound `O=C1C(c2ccccc2)=C(N2CCc3ccccc32)OC1(Cl)Cl`, the growth was 69.5% (inactive).
